PubChem BioAssay (NCATS)
Inconclusive results are not listed. Calls of active or inactive are those of the source. Unless noted, calls come from the whole dose curve; as a rule, active = well fitted curve in either direction with a large enough effect (not every such curve was filed as active); inconclusive = small, poorly fitted or top-dose-only effect, or another doubt; inactive = flat fitted curve, though single readings scatter.

Columns and labels:
[1] = target: Lysosomal acid glucosylceramidase (Homo sapiens) (UniProt P04062); experiment: Glucocerebrosidase-p2 (AID 348; in the data active = potency below about 10 µM; note: potency is the fitted concentration of half-maximal effect); conditions: purified GBA, blue fluorogenic substrate, 40 min
In short: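 Compounds titrated from 0.6 nM upwards against 0.2 nM enzyme in pH 5.9 citric acid/KH2PO4, taurocholate, tween-20; blue fluorogenic substrate 80 uM, 40 min room temperature, stopped and read Ex 365/Em 440 for AC50.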

[2] = AP1 Signaling Pathway (AID 357); conditions: ME-180 (cervical carcinoma) AP-1-bla reporter, EGF-induced, beta-lactamase ratio, 5 h; at 7.69 µM (top of the series) unless noted;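 note: ME-180 reporter cells stimulated with EGF at its EC50 level; % is set by controls: 0 for no effect and ±100 for the full control effect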
In short: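 In this screen, ME-180 cells in Opti-MEM with 0.5% dialyzed FBS received EC50 EGF and compound titrations for 5 h. AP-1 reporter beta-lactamase was detected via CCF4 ratio, giving AC50 for positive and negative modulators.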

[3] = target: Cytochrome P450 1A2 (Homo sapiens) (UniProt P05177); experiment: p450-cyp1a2 (AID 410; calls by dose curve; note: potency is the fitted concentration of half-maximal effect;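 for activity change, negative = inhibition: -100% = full effect of reference inhibitor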); conditions: recombinant CYP1A2, luciferin-ME demethylation, luminescence; series mostly up to 11.4 µM
In short: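 Human CYP1A2 (20nM) demethylated Luciferin-ME at its Km (100uM) in 100mM KPO4. After 10 min compound preincubation, NADPH regeneration ran the reaction 60 min at room temperature. Luciferin was read by luminescence, normalized to 57 uM furafylline.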

[4] = NFAT Signaling Pathway (AID 444); conditions: Jurkat NFAT-bla M1, carbachol, beta-lactamase ratio, 5 h; at 7.69 µM (top of the series) unless noted;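 note: carbachol stimulus at about its EC50 of 1 µM final; % is set by controls: 0 for no effect and ±100 for the full control effect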
In short: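 Jurkat cells carrying an NFAT-driven β-lactamase reporter and co-transfected muscarinic M1 receptor were treated with compound plus carbachol (1 uM final, an EC50 level) for 5 h at 37 °C. CCF4 loading followed for 1 h at RT; 460/530 nm ratio gave %activity.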

[5] = target: Glucocorticoid receptor (Homo sapiens) (UniProt P04150); experiment: GR-GFP Redistribution (AID 450;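 active = compounds whose dose series gives a full or clear partial fitted curve of increased nuclear translocation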; note: potency is the fitted concentration of half-maximal effect); conditions: U2OS GR-GFP nuclear translocation, laser cytometry, 2 h
[6] = target: Glucocorticoid receptor (Homo sapiens) (UniProt P04150); experiment: GR-EFC Redistribution (AID 451; calls by dose curve; note: potency is the fitted concentration of half-maximal effect); conditions: CHO-K1 GR-EFC translocation, beta-gal luminescence, 2 h
In short: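 CHO-K1 cells stably expressing nuclear-localized β-gal enzyme acceptor and GR fused C-terminally to the enzyme donor fragment; ligand-driven nuclear translocation restores β-gal by complementation. Compounds titrated up to 46 uM final, 2 h at 37 °C; luminescence read.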

[7] = target: Mitogen-activated protein kinase 10 (Mus musculus) (UniProt Q61831); experiment: JNK3 AlphaScreen Assay (AID 530); conditions: JNK3 lysate, c-Jun phosphorylation; series mostly up to 11.4 µM;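 note: kinase came from lysate of stimulated human HepG2 cells; signal reports phosphorylation of biotinylated GST-cJun 1-79 at Ser73 with 10 µM ATP; % is set by controls: 0 for no effect and ±100 for the full control effect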
In short: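 JNK3 came from HepG2 lysates pre-activated with IL-1beta and TNF-alpha and phosphorylated biotinylated GST-cJun (1-79) at 10 uM ATP, pH 7.6, room temperature. Compounds were titrated. AlphaScreen signal used anti-phospho-cJun (Ser73) antibody.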

[8] = target: 3',5'-cyclic-AMP phosphodiesterase 4B (Homo sapiens) (UniProt Q07343); experiment: qHTS Assay for Inhibitors of PDE-IV (AID 607; active = well fitted activation curve with a large enough effect in the main read-out, with a control signal flat, not every such curve was filed as active; note: % of control where 0% means no effect); conditions: HEK293 ACTOne CNG channel cells, membrane potential fluorescence; series mostly up to 22.9 µM
In short: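 HEK293 ACTOne cells with CNG channel (1000/well), endogenous PDE4; membrane potential dye, compounds up to 22.9 uM final. Fluorescence Ex 535/Em 590; RO 20-1724 (100 uM final) as reference.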

[9] = target: Cytochrome P450 3A4 (Homo sapiens) (UniProt P08684); experiment: qHTS Assay for Inhibitors and Substrates of Cytochrome P450 3A4 (AID 884; active = well fitted curve in the direction sought with a large enough effect; an effect the other way counts as inactive or inconclusive; note: potency is the fitted concentration of half-maximal effect; nearly all actives have a fitted effect of over 50% in size); conditions: recombinant CYP3A4, Luciferin-PPXE luminescence; series mostly up to 57.1 µM
In short: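 20 nM human CYP3A4 with 25 uM Luciferin-PPXE (at KM) in 200 mM KPO4, preincubated 10 min with compound; NADPH regeneration started a 60 min RT reaction. Luciferin detected by luminescence, normalized to 57 uM ketoconazole as full inhibition.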

[10] = target: Cytochrome P450 2C19 (Homo sapiens) (UniProt P33261); experiment: qHTS Assay for Inhibitors and Substrates of Cytochrome P450 2C19 (AID 899; active = well fitted curve in the direction sought with a large enough effect; an effect the other way counts as inactive or inconclusive; note: % is set by controls: 0 for no effect and ±100 for the full control effect; nearly all actives have a fitted effect of over 60% in size); conditions: recombinant CYP2C19, luciferin-H EGE luminescence; series mostly up to 11.4 µM
In short: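 Human CYP2C19 (5nM) with Luciferin-H EGE at 10uM (its KM) in 50mM KPO4 was preincubated with compound for 10 min at 37C. NADPH regeneration started a 60 min 37C reaction. Luciferin was read by luminescence, normalized to 57uM ketoconazole.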

[11] = target: Cytochrome P450 2D6 (Homo sapiens) (UniProt P10635); experiment: qHTS Assay for Inhibitors and Substrates of Cytochrome P450 2D6 (AID 891; active = well fitted curve in the direction sought with a large enough effect; an effect the other way counts as inactive or inconclusive; note: potency is the fitted concentration of half-maximal effect; nearly all actives have a fitted effect of over 60% in size); conditions: recombinant CYP2D6, luciferin-ME EGE luminescence; series mostly up to 11.4 µM
In short: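 Human CYP2D6 (5 nM) with 30 uM Luciferin-ME EGE (at Km) in 100 mM KPO4, compound preincubated 10 min, then NADPH regeneration system for 60 min at room temperature. Luciferin read by luminescence; normalized to 1.43 uM quinidine.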

[12] = target: Cytochrome P450 3A4 (Homo sapiens) (UniProt P08684); experiment: qHTS Assay for Activators of Cytochrome P450 3A4 (AID 885; active = well fitted curve in the direction sought with a large enough effect; an effect the other way counts as inactive or inconclusive; note: nearly all actives have a fitted effect of over 65% in size); conditions: recombinant CYP3A4, Luciferin-PPXE luminescence, 60 min; series mostly up to 11.4 µM
In short: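 Human CYP3A4 (20 nM) with Luciferin-PPXE at 25 uM (its KM) in 200 mM KPO4; 10 min compound preincubation, then NADPH regeneration and 60 min reaction at RT. Luciferin read by luminescence; normalized to 57 uM ketoconazole full inhibition.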

3',5'-cyclic-AMP phosphodiesterase 4B (Homo sapiens), sequence (Q07343 whole entry, looked up): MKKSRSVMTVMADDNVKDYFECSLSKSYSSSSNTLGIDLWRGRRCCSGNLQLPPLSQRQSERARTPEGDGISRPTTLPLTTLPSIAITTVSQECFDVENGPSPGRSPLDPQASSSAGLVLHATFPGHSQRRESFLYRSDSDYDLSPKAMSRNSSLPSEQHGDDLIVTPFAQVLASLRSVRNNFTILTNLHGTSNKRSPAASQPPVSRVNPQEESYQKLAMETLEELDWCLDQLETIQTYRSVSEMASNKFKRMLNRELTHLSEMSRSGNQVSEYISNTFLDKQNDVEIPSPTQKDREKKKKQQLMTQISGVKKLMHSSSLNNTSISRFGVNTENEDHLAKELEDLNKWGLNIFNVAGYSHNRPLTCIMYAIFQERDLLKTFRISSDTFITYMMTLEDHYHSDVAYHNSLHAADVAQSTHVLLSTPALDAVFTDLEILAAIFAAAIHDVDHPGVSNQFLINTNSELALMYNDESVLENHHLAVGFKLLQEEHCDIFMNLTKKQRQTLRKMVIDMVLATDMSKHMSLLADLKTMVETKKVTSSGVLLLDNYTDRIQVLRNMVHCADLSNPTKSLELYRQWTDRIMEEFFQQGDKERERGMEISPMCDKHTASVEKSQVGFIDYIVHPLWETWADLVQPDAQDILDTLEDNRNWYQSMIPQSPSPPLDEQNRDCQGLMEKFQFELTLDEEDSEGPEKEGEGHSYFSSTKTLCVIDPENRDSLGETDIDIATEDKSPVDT
Cytochrome P450 3A4 (Homo sapiens), sequence (P08684 whole entry, looked up): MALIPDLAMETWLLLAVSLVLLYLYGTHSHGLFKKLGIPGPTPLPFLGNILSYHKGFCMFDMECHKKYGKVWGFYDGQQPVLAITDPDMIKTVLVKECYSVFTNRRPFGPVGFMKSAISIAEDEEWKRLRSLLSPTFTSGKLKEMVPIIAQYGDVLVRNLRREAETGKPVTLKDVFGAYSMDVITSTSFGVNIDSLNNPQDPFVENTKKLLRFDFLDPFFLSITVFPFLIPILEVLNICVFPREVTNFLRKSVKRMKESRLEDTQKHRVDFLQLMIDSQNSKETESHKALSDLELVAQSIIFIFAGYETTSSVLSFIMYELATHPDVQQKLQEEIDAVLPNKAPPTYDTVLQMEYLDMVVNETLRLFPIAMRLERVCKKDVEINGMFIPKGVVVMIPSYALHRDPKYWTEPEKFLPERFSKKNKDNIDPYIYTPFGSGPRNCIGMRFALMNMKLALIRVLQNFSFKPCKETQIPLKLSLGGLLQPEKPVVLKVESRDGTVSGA
Lysosomal acid glucosylceramidase (Homo sapiens), sequence (P04062 whole entry, looked up): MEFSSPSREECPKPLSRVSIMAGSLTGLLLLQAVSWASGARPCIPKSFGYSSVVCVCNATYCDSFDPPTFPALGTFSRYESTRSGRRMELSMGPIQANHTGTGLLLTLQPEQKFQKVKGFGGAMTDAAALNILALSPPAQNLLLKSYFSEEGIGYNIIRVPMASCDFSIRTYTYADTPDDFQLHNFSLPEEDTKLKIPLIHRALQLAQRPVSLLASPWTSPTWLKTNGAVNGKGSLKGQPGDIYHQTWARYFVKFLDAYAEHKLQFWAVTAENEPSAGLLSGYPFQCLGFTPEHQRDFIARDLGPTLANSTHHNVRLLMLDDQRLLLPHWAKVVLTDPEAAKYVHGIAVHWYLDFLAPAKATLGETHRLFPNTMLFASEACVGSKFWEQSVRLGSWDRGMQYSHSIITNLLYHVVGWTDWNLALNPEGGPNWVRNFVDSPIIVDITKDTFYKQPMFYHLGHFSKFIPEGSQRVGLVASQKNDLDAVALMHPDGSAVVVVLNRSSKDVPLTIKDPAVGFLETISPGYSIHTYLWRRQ
Glucocorticoid receptor (Homo sapiens), sequence (P04150 whole entry, looked up, the tested form may be a part): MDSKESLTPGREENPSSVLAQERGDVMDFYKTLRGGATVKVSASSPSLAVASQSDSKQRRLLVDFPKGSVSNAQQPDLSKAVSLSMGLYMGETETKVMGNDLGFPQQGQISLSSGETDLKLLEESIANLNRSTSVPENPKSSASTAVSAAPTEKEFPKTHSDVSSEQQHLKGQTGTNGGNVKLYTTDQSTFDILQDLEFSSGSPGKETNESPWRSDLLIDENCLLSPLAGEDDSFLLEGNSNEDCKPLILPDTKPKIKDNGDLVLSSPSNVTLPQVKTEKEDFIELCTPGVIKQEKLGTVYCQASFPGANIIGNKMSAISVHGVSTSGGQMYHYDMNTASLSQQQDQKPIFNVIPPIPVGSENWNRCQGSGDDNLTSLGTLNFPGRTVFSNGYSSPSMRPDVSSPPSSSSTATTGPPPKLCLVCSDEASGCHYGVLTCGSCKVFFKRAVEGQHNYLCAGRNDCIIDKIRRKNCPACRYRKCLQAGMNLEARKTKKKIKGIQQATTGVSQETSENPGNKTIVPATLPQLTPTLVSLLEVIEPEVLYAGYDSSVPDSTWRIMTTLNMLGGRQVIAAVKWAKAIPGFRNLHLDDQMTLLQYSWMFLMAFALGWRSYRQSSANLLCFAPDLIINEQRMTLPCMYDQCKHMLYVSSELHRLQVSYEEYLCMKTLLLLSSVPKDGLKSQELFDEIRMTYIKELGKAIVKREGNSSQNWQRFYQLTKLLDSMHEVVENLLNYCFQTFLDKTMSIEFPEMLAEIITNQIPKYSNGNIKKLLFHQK
Cytochrome P450 1A2 (Homo sapiens), sequence (P05177 whole entry, looked up): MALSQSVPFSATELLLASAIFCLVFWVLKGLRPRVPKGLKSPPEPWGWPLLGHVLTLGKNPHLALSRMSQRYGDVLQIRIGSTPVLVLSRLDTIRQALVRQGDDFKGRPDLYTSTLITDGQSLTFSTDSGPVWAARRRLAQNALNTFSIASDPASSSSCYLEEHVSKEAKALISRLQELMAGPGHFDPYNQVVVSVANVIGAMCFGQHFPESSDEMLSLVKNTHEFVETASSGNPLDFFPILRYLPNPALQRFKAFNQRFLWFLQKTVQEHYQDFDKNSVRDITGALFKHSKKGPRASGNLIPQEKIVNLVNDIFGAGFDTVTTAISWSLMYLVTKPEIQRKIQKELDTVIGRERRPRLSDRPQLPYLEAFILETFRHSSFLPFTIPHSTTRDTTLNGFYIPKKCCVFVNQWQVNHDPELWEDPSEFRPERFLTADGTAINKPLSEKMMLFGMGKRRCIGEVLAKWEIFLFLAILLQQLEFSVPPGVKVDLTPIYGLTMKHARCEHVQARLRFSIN
Cytochrome P450 2C19 (Homo sapiens), sequence (P33261 whole entry, looked up): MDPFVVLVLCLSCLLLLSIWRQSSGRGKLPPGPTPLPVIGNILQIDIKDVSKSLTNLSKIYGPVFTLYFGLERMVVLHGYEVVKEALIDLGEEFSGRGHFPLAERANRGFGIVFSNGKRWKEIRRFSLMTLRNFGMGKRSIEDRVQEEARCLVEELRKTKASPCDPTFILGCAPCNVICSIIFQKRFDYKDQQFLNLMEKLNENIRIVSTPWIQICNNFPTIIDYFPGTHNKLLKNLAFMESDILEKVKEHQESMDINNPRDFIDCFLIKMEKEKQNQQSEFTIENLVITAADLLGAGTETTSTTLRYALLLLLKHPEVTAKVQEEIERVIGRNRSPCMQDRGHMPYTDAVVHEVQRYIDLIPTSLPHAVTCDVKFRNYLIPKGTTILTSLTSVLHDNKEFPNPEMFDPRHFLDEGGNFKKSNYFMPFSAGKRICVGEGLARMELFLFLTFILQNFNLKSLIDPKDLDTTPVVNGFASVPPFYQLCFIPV
Cytochrome P450 2D6 (Homo sapiens), sequence (P10635 whole entry, looked up): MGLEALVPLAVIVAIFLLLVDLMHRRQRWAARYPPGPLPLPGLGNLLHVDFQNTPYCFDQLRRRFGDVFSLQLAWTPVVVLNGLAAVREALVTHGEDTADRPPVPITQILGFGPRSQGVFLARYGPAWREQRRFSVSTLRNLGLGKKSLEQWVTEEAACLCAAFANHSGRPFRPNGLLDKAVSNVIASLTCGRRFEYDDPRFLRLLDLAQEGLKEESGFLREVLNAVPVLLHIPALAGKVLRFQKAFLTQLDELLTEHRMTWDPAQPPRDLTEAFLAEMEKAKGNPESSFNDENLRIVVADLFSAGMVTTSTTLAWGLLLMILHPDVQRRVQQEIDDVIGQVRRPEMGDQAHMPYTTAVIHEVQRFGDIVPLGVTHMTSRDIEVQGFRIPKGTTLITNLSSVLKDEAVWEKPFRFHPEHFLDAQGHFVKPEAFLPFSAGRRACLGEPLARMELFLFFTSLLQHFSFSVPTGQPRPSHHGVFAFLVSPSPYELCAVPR

Cc1cc(C)c2nc3c(c([C@H](O)[C@@H]4CCCCN4)c2c1)CC/C3=C/c1ccc(Cl)cc1
inactive: Potency [1] > 11.4 µM | activity change, negative = inhibition [2] 4.75% | Potency [3] | activity change, negative = inhibition [4] -2.24% | Potency [5] > 46 µM | Potency [6] > 9.22 µM | Potency [7] | Potency [8]

NC(N)=NC(N)=Nc1ccccc1 (tested in a mixture with another compound)
inactive: Potency [1] > 11.4 µM | activity change, negative = inhibition [2] -4.98% | activity change, negative = inhibition [4] 10.5% | Potency [5] > 46 µM | Potency [6] > 9.22 µM | Potency [7] | Potency [8]
active: Potency [3] 3.16 µM

CN1CCc2[nH]nc(-c3n[nH]c4c3CN(C)CC4)c2C1
inactive: Potency [1] > 11.4 µM | activity change, negative = inhibition [2] 3.96% | Potency [3] | activity change, negative = inhibition [4] 4.1% | Potency [5] > 46 µM | Potency [6] > 9.22 µM | Potency [7] | Potency [8]

CCNc1ncc2nc(C)c(=O)n(Cc3cccc(OC)c3)c2n1
inactive: Potency [1] > 11.4 µM | activity change, negative = inhibition [2] -13.2% | activity change, negative = inhibition [4] -2.59% | Potency [5] > 9.22 µM | Potency [6] > 46 µM | Potency [7] | Potency [8]
active: Potency [3] 3.16 µM | Potency [9] 7.94 µM

CC(C)NC[C@@H](O)c1ccc(O)c2ncccc12
inactive: Potency [1] > 11.4 µM | activity change, negative = inhibition [2] -5.62% | activity change, negative = inhibition [3] -12.1% [at 2.29 µM] | activity change, negative = inhibition [4] 14% | Potency [5] > 46 µM | Potency [6] > 9.22 µM | Potency [7] | Potency [8] | Potency [10]

CCC(=O)OCN1C(=O)C=CC1=O
inactive: Potency [1] > 11.4 µM | activity change, negative = inhibition [2] -2.18% | activity change, negative = inhibition [4] -27.8% | Potency [5] > 46 µM | Potency [6] > 9.22 µM | Potency [7] | Potency [8]
active: Potency [3] 3.16 µM

c1ccc(NCCSc2nc3ccccc3s2)cc1
inactive: Potency [1] > 11.4 µM | activity change, negative = inhibition [2] 2.9% | activity change, negative = inhibition [4] -14.1% | Potency [5] > 46 µM | Potency [6] > 9.22 µM | Potency [7] | Potency [8]
active: Potency [3] 0.501 µM

CN(C)CCCN1c2ccccc2Sc2cnccc21
active: Potency [3] 0.501 µM | Potency [9] 1.58 µM | Potency [11] 1.58 µM
inactive: Potency [1] > 11.4 µM | activity change, negative = inhibition [2] 6.06% | activity change, negative = inhibition [4] -14.8% | Potency [5] > 46 µM | Potency [6] > 9.22 µM | Potency [7] | Potency [8]

Sc1ccc2ccccc2c1CNCc1ccccc1
active: Potency [3] 1.26 µM | Potency [11] 1.26 µM
inactive: Potency [1] > 11.4 µM | activity change, negative = inhibition [2] 12.3% | activity change, negative = inhibition [4] -0.525% | Potency [5] > 46 µM | Potency [6] > 9.22 µM | Potency [7] | Potency [8]

COc1ccc(Oc2ncc3nc(C)c(=O)n(-c4ccc(OC)cc4)c3n2)cc1
inactive: Potency [1] > 11.4 µM | activity change, negative = inhibition [2] -21.8% | activity change, negative = inhibition [4] -15.1% | Potency [5] > 9.22 µM | Potency [6] > 46 µM | Potency [7] | Potency [8] | Potency [12]
active: Potency [3] 15.8 µM | Potency [9] 3.98 µM

CC(C)=C[C@H]1[C@@H](COC(=O)c2ccccc2Cl)C1(C)C
inactive: Potency [1] > 11.4 µM | activity change, negative = inhibition [2] 8.2% | activity change, negative = inhibition [4] 12.7% | Potency [5] > 46 µM | Potency [6] > 9.22 µM | Potency [7] | Potency [8]
active: Potency [3] 3.98 µM

Oc1cc(CN2COc3ccccc32)c(O)cc1CNC1CCCCC1
inactive: Potency [1] > 11.4 µM | activity change, negative = inhibition [2] 6.94% | Potency [3] | activity change, negative = inhibition [4] -5.35% | Potency [5] > 46 µM | Potency [6] > 9.22 µM | Potency [7] | Potency [8]

Cn1cnc([N+](=O)[O-])c1SCC(=O)O
inactive: Potency [1] > 11.4 µM | activity change, negative = inhibition [2] 3.98% | Potency [3] | activity change, negative = inhibition [4] 3.51% | Potency [5] > 46 µM | Potency [6] > 9.22 µM | Potency [7] | Potency [8] | Potency [10]

CC[C@@H](CS(=O)(=O)O)[N+](=O)[O-]
inactive: Potency [1] > 11.4 µM | activity change, negative = inhibition [2] 7.92% | Potency [3] | activity change, negative = inhibition [4] 19.9% | Potency [5] > 46 µM | Potency [6] > 9.22 µM | Potency [7] | Potency [8]

COc1cc(N=C(N)N=C(N)N)c2ncccc2c1
active: Potency [3] 0.398 µM
inactive: Potency [1] > 11.4 µM | activity change, negative = inhibition [2] -8.09% | activity change, negative = inhibition [4] 3.48% | Potency [5] > 46 µM | Potency [6] > 9.22 µM | Potency [7] | Potency [8]
